# Laboratory results as given in article PMC11062922 (Nature Chemical Biology, 2023).
# Where two headings read alike, the source gives them in different places.
# Tests used:
# Parameters in all cases: species or system human, MV4-11 + K-562 + COLO205 + SK-N-BE2 + OVCAR-8
# ACVR1B = settings: read-out: apparent Kd, n = 1
# ATM = settings: read-out: apparent Kd; compound concentrations: 100 nM and 1000 nM (sheet 'Samples'), CATDS: 0.55136512573741903; n = 1
# PIP4K2C = settings: read-out: apparent Kd; compound concentrations: 100 nM and 1000 nM (sheet 'Samples'), CATDS: 0.19748549423912701; n = 1
# PRKAG2 = settings: read-out: apparent Kd, compound concentrations: 100 nM and 1000 nM (sheet 'Samples'), n = 1
# CSNK1A1 = settings: read-out: apparent Kd; compound concentrations: 100 nM and 1000 nM (sheet 'Samples'), CATDS: 4.4417171665787201E-2; n = 1
# CSNK1D = settings: read-out: apparent Kd, compound concentrations: 100 nM and 1000 nM (sheet 'Samples'), n = 1
# CSNK1E = settings: read-out: apparent Kd, compound concentrations: 100 nM and 1000 nM (sheet 'Samples'), n = 1
# DDR1 = settings: read-out: apparent Kd; compound concentrations: 100 nM and 1000 nM (sheet 'Samples'), CATDS: 4.5461807893970897E-2; n = 1
# DDR2 = settings: read-out: apparent Kd; compound concentrations: 100 nM and 1000 nM (sheet 'Samples'), CATDS: 4.1041053531745197E-2; n = 1
# GAK = settings: read-out: apparent Kd; compound concentrations: 100 nM and 1000 nM (sheet 'Samples'), CATDS: 5.7317399451807E-2; n = 1
# MAPK10 = settings: read-out: apparent Kd; compound concentrations: 100 nM and 1000 nM (sheet 'Samples'), CATDS: 0.179195319148265; n = 1
# MAPK11 = settings: read-out: apparent Kd; compound concentrations: 100 nM and 1000 nM (sheet 'Samples'), CATDS: 5.6945469434317497E-2; n = 1
# MAPK14 = settings: read-out: apparent Kd, compound concentrations: 100 nM and 1000 nM (sheet 'Samples'), n = 1
# MAPK8 = settings: read-out: apparent Kd; compound concentrations: 100 nM and 1000 nM (sheet 'Samples'), CATDS: 5.2366017866035799E-2; n = 1
# MAPK9 = settings: read-out: apparent Kd; compound concentrations: 100 nM and 1000 nM (sheet 'Samples'), CATDS: 0.113637290114738; n = 1
# MAPKAPK2 = settings: read-out: apparent Kd; compound concentrations: 100 nM and 1000 nM (sheet 'Samples'), CATDS: 0.15591620581864199; n = 1
# NLK = settings: read-out: apparent Kd; compound concentrations: 100 nM and 1000 nM (sheet 'Samples'), CATDS: 5.1907933882023798E-2; n = 1
# RIPK3 = settings: read-out: apparent Kd; compound concentrations: 100 nM and 1000 nM (sheet 'Samples'), CATDS: 4.0216087331075998E-2; n = 1
# SIK3 = settings: read-out: apparent Kd; compound concentrations: 100 nM and 1000 nM (sheet 'Samples'), CATDS: 4.1962261561680501E-2; n = 1
# ADCK3 = settings: read-out: apparent Kd; compound concentrations: 100 nM and 1000 nM (sheet 'Samples'), CATDS: 0.14880786658068901; n = 1
# AKT2 = settings: read-out: apparent Kd; compound concentrations: 100 nM and 1000 nM (sheet 'Samples'), CATDS: 0.130692249594417; n = 1
# PIK3CA = settings: read-out: apparent Kd; compound concentrations: 100 nM and 1000 nM (sheet 'Samples'), CATDS: 0.46102021867548298; n = 1
# PIM2 = settings: read-out: apparent Kd; compound concentrations: 100 nM and 1000 nM (sheet 'Samples'), CATDS: 0.15422664553474699; n = 1
# ACVR1 = settings: read-out: apparent Kd; compound concentrations:100 nM and 1000 nM (sheet 'Samples'); n = 1
# BCR = settings: read-out: apparent Kd; compound concentrations:100 nM and 1000 nM (sheet 'Samples'); n = 1
# BMPR1A = settings: read-out: apparent Kd; compound concentrations:100 nM and 1000 nM (sheet 'Samples'); n = 1
# CSNK2A1;CSNK2A3 = settings: read-out: apparent Kd; compound concentrations:100 nM and 1000 nM (sheet 'Samples'); n = 1
# CSNK2A2 = settings: read-out: apparent Kd; compound concentrations:100 nM and 1000 nM (sheet 'Samples'); n = 1
# GSK3A = settings: read-out: apparent Kd; compound concentrations:100 nM and 1000 nM (sheet 'Samples'); n = 1
# GSK3B = settings: read-out: apparent Kd; compound concentrations:100 nM and 1000 nM (sheet 'Samples'); n = 1
# JAK2 = settings: read-out: apparent Kd; compound concentrations:100 nM and 1000 nM (sheet 'Samples'); n = 1
# TGFBR1 = settings: read-out: apparent Kd; compound concentrations:100 nM and 1000 nM (sheet 'Samples'); n = 1
smiles,measurement,setting,value
NC(=O)c1cc(-c2ccncc2)cc(-c2ccccc2)c1N [GSK625137A],potency estimated from few doses,"ACVR1B; compound concentrations: 100 nM and 1000 nM (sheet 'Samples'), CATDS: 0.24390652724185299",1010 nM
same,potency estimated from few doses,ATM,223 nM
same,potency estimated from few doses,PIP4K2C,1780 nM
same,potency estimated from few doses,PRKAG2; CATDS: 0.19909509316552701,1730 nM
NC(=O)c1ccc2c(-c3ccnc(NCCCO)n3)c(-c3ccc(F)cc3)nn2c1 [GW581744X],potency estimated from few doses,"ACVR1B; compound concentrations: 100 nM and 1000 nM (sheet 'Samples'), CATDS: 5.1726105609422098E-2",678 nM
same,potency estimated from few doses,CSNK1A1,1210 nM
same,potency estimated from few doses,CSNK1D; CATDS: 0.12647868619351901,70.3 nM
same,potency estimated from few doses,CSNK1E; CATDS: 7.8439067124282905E-2,202 nM
same,potency estimated from few doses,DDR1,1100 nM
same,potency estimated from few doses,DDR2,1740 nM
same,potency estimated from few doses,GAK,485 nM
same,potency estimated from few doses,MAPK10,38 nM
same,potency estimated from few doses,MAPK11,495 nM
same,potency estimated from few doses,MAPK14; CATDS: 0.23382543991059199,25.3 nM
same,potency estimated from few doses,MAPK8,651 nM
same,potency estimated from few doses,MAPK9,86.9 nM
same,potency estimated from few doses,MAPKAPK2,48 nM
same,potency estimated from few doses,NLK,670 nM
same,potency estimated from few doses,RIPK3,1940 nM
same,potency estimated from few doses,SIK3,1560 nM
COc1ccc(-c2ccc3c(NC(=O)C4CC4)n[nH]c3n2)cc1 [SB-711237],potency estimated from few doses,"ACVR1B; compound concentrations: 100 nM and 1000 nM (sheet 'Samples'), CATDS: 0.16866039240373501",1180 nM
same,potency estimated from few doses,ADCK3,1590 nM
same,potency estimated from few doses,AKT2,2260 nM
same,potency estimated from few doses,PIK3CA,210 nM
same,potency estimated from few doses,PIM2,1450 nM
same,potency estimated from few doses,PRKAG2; CATDS: 0.141920033586769,1790 nM
COc1cccc(-n2ncc3c(N/N=C/c4ccncc4)ncnc32)c1 [GW784752X],potency estimated from few doses,ACVR1B; compound concentrations:100 nM and 1000 nM (sheet 'Samples'),725 nM
same,potency estimated from few doses,ACVR1,119 nM
same,potency estimated from few doses,BCR,641 nM
same,potency estimated from few doses,BMPR1A,1130 nM
same,potency estimated from few doses,CSNK2A1;CSNK2A3,882 nM
same,potency estimated from few doses,CSNK2A2,252 nM
same,potency estimated from few doses,GSK3A,47.2 nM
same,potency estimated from few doses,GSK3B,75.6 nM
same,potency estimated from few doses,JAK2,603 nM
same,potency estimated from few doses,TGFBR1,1520 nM
CN(C)CCCNc1nccc(-c2c(-c3ccc(F)cc3)nn3cc(C(F)(F)F)ccc23)n1.CS(=O)(=O)O [GW618013A],potency estimated from few doses,"ACVR1B; compound concentrations: 100 nM and 1000 nM (sheet 'Samples'), CATDS: 0.30191803443786602",849 nM
same,potency estimated from few doses,CSNK1D; CATDS: 0.30648491159914698,827 nM
same,potency estimated from few doses,CSNK1E; CATDS: 0.19201098088976601,2340 nM
same,potency estimated from few doses,MAPK14; CATDS: 0.23713518302070899,1370 nM
